D1 antag: blocks dopamine activation of the human D1 receptor | HEK293 TREx D1 cells, calcium flux, dopamine EC80; hits give low values | activity change, negative = inhibition, % at 10 µM | 360,000 tested, 3.2% active | AID 504652; in the data active = activity change below about -30%; also: % is scaled to controls: 0 for no effect and ±100 for the full control effect
Target sequence (P21728 whole entry, looked up): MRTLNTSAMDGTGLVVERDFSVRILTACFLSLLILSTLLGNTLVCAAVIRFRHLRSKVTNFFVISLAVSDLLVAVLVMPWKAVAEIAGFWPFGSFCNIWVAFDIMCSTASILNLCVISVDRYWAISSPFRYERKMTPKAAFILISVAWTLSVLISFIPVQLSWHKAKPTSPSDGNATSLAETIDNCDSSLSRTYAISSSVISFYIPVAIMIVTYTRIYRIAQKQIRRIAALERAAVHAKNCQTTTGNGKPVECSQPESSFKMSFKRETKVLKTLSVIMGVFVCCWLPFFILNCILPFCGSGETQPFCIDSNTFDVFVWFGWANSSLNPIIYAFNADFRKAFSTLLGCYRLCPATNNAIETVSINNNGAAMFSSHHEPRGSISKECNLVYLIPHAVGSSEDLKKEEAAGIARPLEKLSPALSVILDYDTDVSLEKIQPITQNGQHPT
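Allosteric or orthosteric antagonism assessed as attenuation of the calcium response to EC80 dopamine, added 180 s after compound, in induced HEK293 Trex D1 cells loaded with no-wash calcium dye.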
D1 PAM: human D1 dopamine receptor positive modulation | P21728 | HEK293 TREx D1 cells, calcium flux, dopamine EC20 potentiation | potentiation, % at 10 µM | 360,000 tested, 0.036% active; in the data active = potentiation above about 30%; also: 0% is about no effect
D3 ag: D3 dopamine receptor (human) agonism | D3R DiscoveRx beta-arrestin cells, luminescence, 90 min | P35462 | 410,000 tested, 0.58% active | max activation, %; in the data active = max activation above about 30%; also: 0% is about no effect
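Cells at 1500/well, incubated overnight, then treated with pinned compounds (dopamine as control) for 90 min at 37 degrees C. DiscoveRx reagent added for 30 - 60 minutes at room temperature; luminescence read.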
DRD3 antagonist: antagonists of human D3 dopamine receptor; P35462; AID 652054; max response, negative = inhibition, %; D3R cells, DiscoveRx beta-arrestin luminescence, antagonist mode; hits give low values; 360,000 tested, 2.5% active; in the data active = max response below about -50%; also: % is scaled to controls: 0 for no effect and ±100 for the full control effect
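Cells plated overnight at 1500 cells/well, then exposed to library compounds with dopamine controls for 90 minutes at 37 degrees C. DiscoveRx reagent added for 30–60 minutes at room temperature; luminescence read, quantitative HTS format.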
D1 ag: human D1 receptor agonism. P21728. 360,000 tested, 1% active. activation, % at 2 µM. HEK293 T-REx D1 cells, calcium flux, agonist mode; in the data active = activation above about 30%; also: 0% is about no effect
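Tetracycline-induced HEK293 TREx D1 cells, force-coupled to calcium signalling, were dye-loaded with a no-wash calcium kit. Compound was pin-added after a 10 s baseline. Fluorescence was read kinetically at 1 cycle/s for 180 s, with calcium rises flagged as agonism.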
Starred values were filed as active, the others as inactive; ! = a repeat was not active. Most compounds without a hit are left out; they make up all but 6% or so of the library.

For COc1cc(OC)cc(C(=O)Nn2cnnc2)c1 the results were D1 antag 3.4, D1 PAM -2.2, D3 ag -4.2, DRD3 antagonist -0.2 and D1 ag -0.2.
For O=[N+]([O-])c1ccc(N/N=C/C=C/c2ccco2)cc1 the results were D3 ag -19.7 and DRD3 antagonist -57.2*.
COc1ccc(NC(=O)C2CCN(S(=O)(=O)c3ccc(C)cc3)CC2)cc1OC was read as D1 antag 0.4, D1 PAM -0.5, D3 ag -3.0, DRD3 antagonist -3.2 and D1 ag 0.6.
Screening CCOCCCNC(=O)c1cnc2sc(N3CCCCC3)nn2c1=O returned D1 antag 4.5, D1 PAM 2.5, D3 ag 6.9 and D1 ag 1.1.
Cc1cccc(OCCCCCN2CCOCC2)c1 was read as D1 antag 1.1, D1 PAM -0.1, D3 ag -10.2, DRD3 antagonist inconclusive and D1 ag 3.8.
`O=C(Cn1nnc(-c2ccccc2-n2cnnn2)n1)NCc1ccccc1` gave D1 antag -7.9, D1 PAM -3.5, D3 ag -2.7, DRD3 antagonist -108.5* and D1 ag 3.7.
`CC1CCCCN1C(=O)CSc1nc2ccccc2nc1Cc1ccccc1` (configuration not stated) gave D1 antag 4.2, D1 PAM -1.6, D3 ag -15.0 and D1 ag 5.2.
Screening O=C(CSc1ccsc1[N+](=O)[O-])N1CCN(c2ccc(Cl)cc2)CC1 returned D1 antag 4.1, D1 PAM 3.5, D3 ag 0.3, DRD3 antagonist -9.4 and D1 ag 3.3.
`CCOc1ccc(NC(=O)Cn2c(=O)c(CNc3ccc(CC)cc3)cc3cc4c(cc32)OCO4)cc1` gave D1 antag 11.9, D1 PAM -1.6, D3 ag 7.9 and D1 ag -0.3.
For COc1ccc(N2CCN(C(CNS(=O)(=O)c3ccc(OC)c(C)c3)c3ccco3)CC2)cc1 (configuration not stated) the results were D1 PAM -4.2, D3 ag 2.3 and D1 ag 3.2.
`O=C(O)c1ccc(-n2c(-c3cc(-c4ccco4)[nH]n3)n[nH]c2=S)cc1` gave D1 antag 8.3, D1 PAM 1.0, D3 ag -11.0, DRD3 antagonist -90.7* and D1 ag 0.4.
For CCOC(=O)c1c(C)c(-c2ccccc2)n(CC(=O)NCc2ccccc2)c1C the results were D1 antag -2.3, D1 PAM -6.8, D3 ag 0.8 and D1 ag 0.9.
Cc1ccc(S(=O)(=O)NNC(=O)c2ccc(NC(=O)C3CC3)cc2)cc1 was read as D1 antag 3.8, D1 PAM 4.8, D3 ag -5.2, DRD3 antagonist -24.8 and D1 ag 3.3.
For O=C(CN1CCN(c2ccccn2)CC1)NCCc1ccccc1 the results were D1 antag -2.3, D1 PAM -1.6, D3 ag 4.7, DRD3 antagonist -2.9 and D1 ag 1.3.
`CC(=O)c1cc(C#N)c(SCCC(C)C)nc1C` gave D1 antag -40.8*, D1 PAM -0.5, D3 ag 7.4, DRD3 antagonist 24.0 and D1 ag 7.6.
For Cn1nc(C(=O)NNC(=O)COc2ccccc2)c2ccccc2c1=O the results were D1 antag -34.9*, D1 PAM 0.8, D3 ag -0.9, DRD3 antagonist inconclusive and D1 ag -0.1.
O=C(NCCOC(=O)c1ccncc1)c1ccccc1 was read as D1 antag 3.3, D1 PAM -4.5, D3 ag 2.8, DRD3 antagonist -28.7 and D1 ag 4.4.
`c1ccc(C(c2ccccc2)c2noc(CN3CCC(c4ccncc4)CC3)n2)cc1` gave D1 antag -4.5, D1 PAM 1.6, D3 ag 52.4*, DRD3 antagonist -21.7 and D1 ag 1.3.
Screening COc1ccc(OC)c(Nc2c3ccccc3nc3ccccc23)c1 returned D1 antag -54.2*, D1 PAM -13.3, D3 ag -26.5, DRD3 antagonist inconclusive and D1 ag 10.5.
C=CCn1c(COc2ccccc2F)nnc1SCC(=O)c1c[nH]c2ccccc12 was read as D1 antag -34.9*, D1 PAM -5.0, D3 ag -13.2, DRD3 antagonist 1.1 and D1 ag 4.7.
For CC(C)(C)c1ccc2c(S(=O)(=O)O)c(C(C)(C)C)ccc2c1 the results were D3 ag 11.1.
For CCOC(=O)C(Cc1ccccc1)NC(=O)CCc1nnc2ccc(N3CCCCC3)nn12 (configuration not stated) the results were D1 antag -33.3*, D1 PAM -5.0, D3 ag 20.5, DRD3 antagonist 17.4 and D1 ag 1.8.
For Cc1cccc(C)c1NC(=O)C(C)n1c(-c2ccc(=O)[nH]c2)nc2ccccc21 (configuration not stated) the results were D3 ag 4.9 and DRD3 antagonist 9.2.
Cc1ccc(C)c(Cn2c(=O)n(CCCCC(=O)NCc3ccc4c(c3)OCO4)c(=O)c3ccccc32)c1 was read as D1 antag -6.2, D1 PAM -0.1, D3 ag 0.5 and D1 ag 3.3.
`COc1cccc(CNC(=O)C(=O)NCC(c2ccco2)S(=O)(=O)c2cccs2)c1` (configuration not stated) gave D1 PAM 2.2, D3 ag 4.0 and D1 ag -0.3.
Screening CC(=O)N(Nc1ccccc1)c1ccccc1 returned D1 antag -52.3*, D1 PAM -1.0, D3 ag 4.7, DRD3 antagonist 14.1 and D1 ag -0.3.
CCc1ccccc1Nc1cc(C(=O)NCCCN(C)C2CCCCC2)c2ccccc2n1 was read as D1 antag -22.6, D1 PAM 2.1, D3 ag -15.0 and D1 ag 34.5*.
`Cc1ccc(C)c(N2CCN(CCCc3ccccc3)CC2)c1` gave D1 antag 18.7, D1 PAM -1.3, D3 ag -19.9, DRD3 antagonist -65.3* and D1 ag 2.7.
Screening Cc1cc(C(=O)N/N=C/C(Cl)=C/c2ccccc2)c(C)o1 returned D1 antag -32.6*, D1 PAM -4.2, D3 ag -15.6, DRD3 antagonist -11.5 and D1 ag 4.0.
`Cc1oc2cc3oc(=O)c(CCC(=O)NC4CC4)c(C)c3cc2c1C` gave D1 antag -6.9, D1 PAM 6.7, D3 ag 79.5*, DRD3 antagonist 78.2 and D1 ag 1.7.

Assay outcomes: PubChem BioAssay, National Center for Advancing Translational Sciences (NCATS)
